In PubChem BioAssay (EPA / NIEHS):
Where “and” joins values, the source holds several entries; their conditions need not be identical. Equal entries are not always repeated. Inconclusive results are not listed. Calls of active or inactive are those of the source. Rule for the calls, unless noted: active = hit-call score of the fitted dose curve at least 0.9, where 1 is the maximum; inconclusive = response in the unintended direction; inactive = score below 0.9.

Legend:
[1] = biological target: Cellular tumor antigen p53 (Homo sapiens) (UniProt P04637); assay: TOX21_p53_BLA_p2_ratio: Tox21 HCT-116 p53 Agonism Beta-lactamase Assay, Ratio, Phase 2 (AID 2283592)
Sequence of Cellular tumor antigen p53 (Homo sapiens) (P04637 whole entry, looked up): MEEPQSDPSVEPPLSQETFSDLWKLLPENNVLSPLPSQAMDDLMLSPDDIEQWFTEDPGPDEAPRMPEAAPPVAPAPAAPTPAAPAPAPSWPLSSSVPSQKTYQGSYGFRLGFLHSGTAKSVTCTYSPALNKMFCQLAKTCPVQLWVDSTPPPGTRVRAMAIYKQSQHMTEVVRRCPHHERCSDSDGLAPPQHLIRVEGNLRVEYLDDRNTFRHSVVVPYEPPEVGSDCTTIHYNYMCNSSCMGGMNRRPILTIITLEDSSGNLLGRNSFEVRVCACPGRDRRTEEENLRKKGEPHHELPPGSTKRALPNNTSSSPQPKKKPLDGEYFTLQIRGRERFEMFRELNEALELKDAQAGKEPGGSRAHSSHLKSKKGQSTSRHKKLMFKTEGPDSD
How it was run: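 First, HCT116 reporter cells settle for 5 h at 37C. Next, DMSO compound solutions are pinned in (217-fold dilution) and left 16 h. Finally, CCF4-AM substrate is loaded 2 h at room temperature and the 460/530 nm ratio read.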

[2] = TOX21_p53_BLA_p3_viability: Viability Assessment in the Tox21 HCT-116 p53 Agonism Beta-lactamase Assay, Phase 3 (AID 2283593);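 note: cells exposed to compound for 16 h before reading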
How it was run: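 HCT116 cells, 4000/well, dosed 5 h after plating by pin transfer (217-fold dilution from DMSO stock) and incubated 16 h at 37C, 5% CO2. Viability read as ATP luminescence with CellTiter-Glo after 30 min at room temperature.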

[3] = biological target: Cellular tumor antigen p53 (Homo sapiens) (UniProt P04637); assay: TOX21_p53_BLA_p3_ratio: Tox21 HCT-116 p53 Agonism Beta-lactamase Assay, Ratio, Phase 3 (AID 2283596)
How it was run: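 Cells were seeded at 4000/well, rested 5 h at 37C, then dosed with DMSO compound solutions (217-fold dilution) for 16 h. CCF4-AM substrate was loaded for 2 h at room temperature, and the 460/530 nm emission ratio was fitted for gain of signal versus DMSO.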

[4] = TOX21_p53_BLA_p4_viability: Viability Assessment in the Tox21 HCT-116 p53 Agonism Beta-lactamase Assay, Phase 4 (AID 2283597);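 note: hits lower the luminescence signal meaning cytotoxicity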
How it was run: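 4000 HCT116 cells per well; 5 h attachment; compounds from DMSO, 217-fold dilution; 16 h at 37C. Then CCF4-AM, 2 h RT, followed by CellTiter-Glo, 30 min RT, luminescence. Decrease = cytotoxicity.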

[5] = biological target: Cellular tumor antigen p53 (Homo sapiens) (UniProt P04637); assay: TOX21_p53_BLA_p5_ratio: Tox21 HCT-116 p53 Agonism Beta-lactamase Assay, Ratio, Phase 5 (AID 2283599)
How it was run: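 HCT-116 p53-bla cells (4000/well) plated 5 h, dosed with compound (217-fold DMSO dilution) for 16 h at 37 C; CCF4-AM substrate 2 h at room temperature. Activity is the 460/530 nm emission ratio (405 nm excitation), fitted in gain-of-signal direction versus DMSO.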

[6] = TOX21_p53_BLA_p5_viability: Viability Assessment in the Tox21 HCT-116 p53 Agonism Beta-lactamase Assay, Phase 5 (AID 2283600)
How it was run: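 Decreased CellTiter-Glo luminescence denotes lost viability. Exposure: 16 h at 37C, 5% CO2, with compounds from DMSO stocks diluted 217-fold in wells of 4000 cells.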

[7] = biological target: Cellular tumor antigen p53 (Homo sapiens) (UniProt P04637); assay: TOX21_p53_BLA_p4_ratio: Tox21 HCT-116 p53 Agonism Beta-lactamase Assay, Ratio, Phase 4 (AID 2283601)
How it was run: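 HCT-116 p53 beta-lactamase reporter cells (4000/well) preincubated 5 h, then compound (217-fold dilution of DMSO stock) for 16 h at 37C. CCF4-AM substrate added 2 h at room temperature; 460/530 nm emission ratio fitted upward versus DMSO.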

PGR (gene 5241) [8] = biological target: PGR (gene 5241) (UniProt P06401); assay: TOX21_PR_BLA_Followup_Antagonist_ratio: Tox21 HEK293 Progesterone Receptor (PR) Antagonism Beta-lactamase Follow-Up Assay, Ratio (AID 2283934);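 note: PR-UAS-bla HEK293T cells stimulated with 1 nM R5020 agonist for 16 hr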
Sequence of PGR (gene 5241) (P06401 whole entry, looked up): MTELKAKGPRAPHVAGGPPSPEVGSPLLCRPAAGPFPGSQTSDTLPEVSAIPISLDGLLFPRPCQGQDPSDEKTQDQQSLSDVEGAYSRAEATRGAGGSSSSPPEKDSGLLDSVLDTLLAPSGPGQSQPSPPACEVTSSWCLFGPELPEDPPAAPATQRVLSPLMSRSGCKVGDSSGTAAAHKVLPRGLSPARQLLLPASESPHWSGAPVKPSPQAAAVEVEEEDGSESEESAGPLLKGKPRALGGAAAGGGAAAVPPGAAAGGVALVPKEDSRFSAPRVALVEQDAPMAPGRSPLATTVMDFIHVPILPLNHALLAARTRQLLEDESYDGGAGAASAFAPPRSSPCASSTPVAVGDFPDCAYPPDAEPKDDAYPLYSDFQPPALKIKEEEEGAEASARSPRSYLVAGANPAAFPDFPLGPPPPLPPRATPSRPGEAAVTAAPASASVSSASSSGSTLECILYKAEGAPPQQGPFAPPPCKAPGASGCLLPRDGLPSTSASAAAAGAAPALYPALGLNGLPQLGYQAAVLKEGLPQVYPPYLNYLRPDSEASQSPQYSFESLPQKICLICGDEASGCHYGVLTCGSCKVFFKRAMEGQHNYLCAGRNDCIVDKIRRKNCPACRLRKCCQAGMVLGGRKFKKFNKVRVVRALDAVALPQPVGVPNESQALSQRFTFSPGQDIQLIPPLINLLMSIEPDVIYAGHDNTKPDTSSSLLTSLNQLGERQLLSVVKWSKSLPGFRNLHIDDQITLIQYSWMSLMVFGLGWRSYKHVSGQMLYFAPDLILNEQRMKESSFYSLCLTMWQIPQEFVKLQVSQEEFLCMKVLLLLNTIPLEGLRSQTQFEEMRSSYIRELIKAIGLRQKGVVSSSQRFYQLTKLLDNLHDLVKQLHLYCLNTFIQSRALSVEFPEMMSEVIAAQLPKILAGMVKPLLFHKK
How it was run: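 Cells are plated, rested 6 hr, then dosed with test compound in DMSO and challenged with 1 nM promegestone. After 16 hr incubation, substrate loading for 2 h at room temperature precedes fluorescence reading; viability is measured in the same wells.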

[9] = TOX21_PR_BLA_Followup_Agonist_viability: Viability Assessment in the Tox21 HEK293 Progesterone Receptor (PR) Agonism Beta-lactamase Follow-Up Assay (AID 2283935);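 note: signal loss means lower viability so actives are cytotoxic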
How it was run: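 Cells were plated in medium with 2% charcoal-stripped FBS and rested 6 hr. Compounds in DMSO were then added for 16 hr at 37C, followed by the FRET substrate step and CellTiter-Glo luminescence after 30 min.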

[10] = TOX21_PR_BLA_Followup_Antagonist_viability: Viability Assessment in the Tox21 HEK293 Progesterone Receptor (PR) Antagonism Beta-lactamase Follow-Up Assay (AID 2283936);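 note: cells exposed to compound with R5020 agonist for 16 h; hits lower the luminescence signal meaning cytotoxicity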
How it was run: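 PR-UAS-bla HEK293T cells in medium with 2% charcoal-stripped FBS were treated with compounds plus R5020 for 16 hr at 37C. After the beta-lactamase read, CellTiter-Glo was added to the same wells and luminescence read after 30 min at room temperature.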

PGR (gene 5241) [11] = biological target: PGR (gene 5241) (UniProt P06401); assay: TOX21_PR_LUC_Followup_Agonist: Tox21 HEK293 Progesterone Receptor (PR) Agonism Luciferase Follow-Up Assay (AID 2283937; active = hit-call score of the fitted dose curve at least 0.9, where 1 is the maximum; inactive = score below 0.9)
How it was run: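 Seed HEK293-PR-A-luc cells, wait 5 h, add compounds in DMSO, incubate 16 h at 37C, add ONE-Glo, read luminescence after 30 min. Activity is increase over DMSO controls; run with a viability counter-screen.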

PGR (gene 5241) [12] = biological target: PGR (gene 5241) (UniProt P06401); assay: TOX21_PR_LUC_Followup_Antagonist: Tox21 HEK293 Progesterone Receptor (PR) Antagonism Luciferase Follow-Up Assay (AID 2283938);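 note: curve fitted upward as signal gain over DMSO baseline despite antagonist label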
How it was run: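 HEK293-PR-A-luc cells, 3,000/well, preincubated 5 h at 37C before compound addition in DMSO; 16 h compound exposure at 37C. ONE-Glo luciferase luminescence read after 30 min at room temperature, fitted relative to DMSO baseline.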

[13] = TOX21_PR_LUC_Followup_Agonist_viability: Viability Assessment in the Tox21 HEK293 Progesterone Receptor (PR) Agonism Luciferase Follow-Up Assay (AID 2283941);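 note: loss of signal means cytotoxicity so actives lower viability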
How it was run: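 Multiplexed viability endpoint of the PR agonist luciferase follow-up: HEK293-PR-A-luc cells treated 16 h at 37C, with viability scored as decrease in CellTiter-Glo ATP signal.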

Measured: AC50

O=C(Cl)c1ccccc1
inactive: [1] | [2] | [3] | [4] | [5] | [6] | [7]

CNC(=O)Oc1c(C(C)(C)C)cc(C)cc1C(C)(C)C
inactive: [1] | [2]

N[C@@H](Cc1ccc(N(CCCl)CCCl)cc1)C(=O)O
active: [1] 26.6 µM and 25.6 µM | [3] 20.2 µM and 24.6 µM | [5] 32.6 µM and 29.2 µM | [7] 22.7 µM and 30.4 µM
inactive: [2] | [4] | [6]

CCCC1CCCCN1 (centres undefined)
inactive: [1] | [2] | [3] | [4] | [5] | [7]

O=c1[nH]cc(N(CCCl)CCCl)c(=O)[nH]1
inactive: [1] | [2] | [4] | [5]
active: [3] 23 µM

Oc1ccc2c3c1O[C@H]1[C@@H](O)C=C[C@H]4[C@H](C2)NCC[C@@]341
inactive: [1] | [2] | [3] | [4] | [5] | [6]

c1cncc([C@@H]2CCCCN2)c1
inactive: [1] | [2]

O=C1C(Cl)C(CCl)CN1c1cccc(C(F)(F)F)c1 (centres undefined)
not listed: [6]
inactive: all other assays above

ClC=CCl
inactive: [1] | [2] | [3] | [4] | [5] | [6] | [7]

Cc1cc(Cl)ccc1N=CN(C)C
inactive: [1] | [2] | [3] | [4] | [5] | [6] | [7]

C=C[C@H]1CN2CC[C@H]1C[C@@H]2[C@@H](O)c1ccnc2ccccc12
inactive: [1] | [2] | [3] | [4] | [5] | [6] | [7]

O=C(O)CCCO
inactive: [1] | [2] | [3] | [4] | [5] | [7]

Cc1c(Cl)c(=O)oc2cc(OP(=O)(OCCCl)OCCCl)ccc12
inactive: [1] | [2] | [3] | [5] | [6] | [7]

CC(N)Cc1ccc2c(c1)OCO2 (centres undefined)
inactive: [1] | [2] | [3] | [5] | [6] | [7]

Cc1ccc(-c2nc3ccc(C)cn3c2CC(=O)N(C)C)cc1
inactive: [1] | [2] | [5] | [6]

Cc1nc(N)nc(N)n1
inactive: [1] | [2] | [6] | [7]
